Many of the other results were omitted from the sample, so the strongest signals are more common in it than they were.
Columns and labels:
Test in all cases: glycan array binding signal (z-score within array); higher = stronger binding
Conditions in all cases: glycan notation: IUPAC condensed, linker removed
[1] = target: Fuc(a1-2)Gal(b1-3)GlcNAc(b1-3)[Neu5Ac(a2-6)Gal(b1-4)GlcNAc(b1-6)]Gal(b1-4)Glc
Procedure, shortened: (§1)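 The binding signal is a Z-score computed within each array and averaged over linkers. Arrays of the same protein sequence at different concentrations or buffers were also averaged together. Data originate from 3228 arrays in the Consortium for Functional Glycomics database, kept only where the protein sequence was available.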

[2] = target: Fuc(a1-2)Gal(b1-3)[Fuc(a1-4)]GlcNAc(b1-2)Man(a1-3)[Fuc(a1-2)Gal(b1-3)[Fuc(a1-4)]GlcNAc(b1-2)Man(a1-6)]Man(b1-4)GlcNAc(b1-4)GlcNAc
Procedure, shortened: as §1

[3] = target: Fuc(a1-2)Gal(b1-4)[Fuc(a1-3)]GlcNAc(b1-2)[Fuc(a1-2)Gal(b1-4)[Fuc(a1-3)]GlcNAc(b1-4)]Man(a1-3)[Fuc(a1-2)Gal(b1-4)[Fuc(a1-3)]GlcNAc(b1-2)Man(a1-6)]Man(b1-4)GlcNAc(b1-4)GlcNAc
Procedure, shortened: as §1

[4] = target: Fuc(a1-2)Gal(b1-4)[Fuc(a1-3)]GlcNAc(b1-3)GalNAc
Procedure, shortened: as §1

[5] = target: Fuc(a1-2)[Gal(a1-3)]Gal(b1-3)GlcNAc(b1-2)Man(a1-3)[Fuc(a1-2)[Gal(a1-3)]Gal(b1-3)GlcNAc(b1-2)Man(a1-6)]Man(b1-4)GlcNAc(b1-4)GlcNAc
Procedure, shortened: as §1

[6] = target: Fuc(a1-2)[Gal(a1-3)]Gal(b1-4)GlcNAc(b1-3)GalNAc
Procedure, shortened: as §1

[7] = target: Fuc(a1-2)[Gal(a1-3)]Gal(b1-4)[Fuc(a1-3)]GlcNAc(b1-3)GalNAc
Procedure, shortened: as §1

[8] = target: Fuc(a1-2)[GalNAc(a1-3)]Gal(b1-4)GlcNAc(b1-3)GalNAc
Procedure, shortened: as §1

[9] = target: Fuc(a1-2)[GalNAc(a1-3)]Gal(b1-4)[Fuc(a1-3)]GlcNAc(b1-3)GalNAc
Procedure, shortened: as §1

[10] = target: Fuc(a1-3)[Gal(b1-4)]GlcNAc(b1-3)GalNAc
Procedure, shortened: as §1

[11] = target: Fuc(a1-3)[Gal(b1-4)]GlcNAc(b1-4)Gal(b1-4)[Fuc(a1-3)]GlcNAc
Procedure, shortened: as §1

Gal(a1-2)Gal = target: Gal(a1-2)Gal
Procedure, shortened: as §1

Gal(a1-6)Glc = target: Gal(a1-6)Glc
Procedure, shortened: as §1

[12] = target: Gal(b1-3)GlcNAc(a1-6)Gal(b1-4)GlcNAc
Procedure, shortened: as §1

[13] = target: Gal(b1-3)GlcNAc(b1-2)Man(a1-3)[Gal(b1-3)GlcNAc(b1-2)Man(a1-6)]Man(b1-4)GlcNAc(b1-4)GlcNAc
Procedure, shortened: as §1

[14] = target: Gal(b1-3)GlcNAc(b1-3)Gal(b1-4)Glc
Procedure, shortened: as §1

[15] = target: Gal(b1-3)GlcNAc(b1-3)Gal(b1-4)GlcNAc(b1-2)Man(a1-3)[Gal(b1-3)GlcNAc(b1-3)Gal(b1-4)GlcNAc(b1-2)Man(a1-6)]Man(b1-4)GlcNAc(b1-4)GlcNAc
Procedure, shortened: as §1

[16] = target: Gal(b1-3)GlcNAc(b1-6)GalNAc
Procedure, shortened: as §1

[17] = target: Gal(b1-4)GlcNAc(b1-2)[Gal(b1-4)GlcNAc(b1-6)]Man(a1-6)[Gal(b1-4)GlcNAc(b1-2)Man(a1-3)]Man(b1-4)GlcNAc(b1-4)[Fuc(a1-6)]GlcNAc
Procedure, shortened: as §1

[18] = target: Gal(b1-4)GlcNAc(b1-3)Gal(b1-4)GlcNAc(b1-3)Gal(b1-4)GlcNAc
Procedure, shortened: as §1

[19] = target: Gal(b1-4)GlcNAc(b1-3)Gal(b1-4)GlcNAc(b1-3)Gal(b1-4)GlcNAc(b1-2)[Gal(b1-4)GlcNAc(b1-3)Gal(b1-4)GlcNAc(b1-3)Gal(b1-4)GlcNAc(b1-6)]Man(a1-6)[Gal(b1-4)GlcNAc(b1-3)Gal(b1-4)GlcNAc(b1-3)Gal(b1-4)GlcNAc(b1-2)Man(a1-3)]Man(b1-4)GlcNAc(b1-4)[Fuc(a1-6)]GlcNAc
Procedure, shortened: as §1

[20] = target: Gal(b1-4)GlcNAc(b1-3)Gal(b1-4)GlcNAc(b1-3)Gal(b1-4)GlcNAc(b1-3)Gal(b1-4)GlcNAc(b1-2)Man(a1-3)[Gal(b1-4)GlcNAc(b1-3)Gal(b1-4)GlcNAc(b1-3)Gal(b1-4)GlcNAc(b1-3)Gal(b1-4)GlcNAc(b1-2)Man(a1-6)]Man(b1-4)GlcNAc(b1-4)GlcNAc
Procedure, shortened: as §1

[21] = target: Gal(b1-4)GlcNAc(b1-3)Gal(b1-4)GlcNAc(b1-3)[Gal(b1-4)GlcNAc(b1-3)Gal(b1-4)GlcNAc(b1-6)]GalNAc
Procedure, shortened: as §1

[22] = target: Gal(b1-4)GlcNAc(b1-3)[Gal(b1-4)GlcNAc(b1-6)]Gal(b1-4)GlcNAc
Procedure, shortened: as §1

[23] = target: Gal(b1-4)GlcNAc(b1-6)GalNAc
Procedure, shortened: as §1

[24] = target: Gal(b1-4)GlcNAc(b1-6)[Gal(b1-4)GlcNAc(b1-3)]GalNAc
Procedure, shortened: as §1

Gal(b1-4)GlcNAc6P = target: Gal(b1-4)GlcNAc6P
Procedure, shortened: as §1

Gal3S(b1-4)Glc = target: Gal3S(b1-4)Glc
Procedure, shortened: as §1

[25] = target: Gal3S(b1-4)[Fuc(a1-3)]Glc6S
Procedure, shortened: as §1

[26] = target: Gal3S(b1-4)[Fuc(a1-3)]GlcNAc
Procedure, shortened: as §1

B1: Gal 12 (Homo sapiens), Q96DT0 (protein)
chain: MSQPSGGRAPGTRIYSWSCPTVMSPGEKLDPIPDSFILQPPVFHPVVPYVTTIFGGLHAGKMVMLQGVVPLDAHRFQVDFQCGCSLCPRPDIAFHFNPRFHTTKPHVICNTLHGGRWQREARWPHLALRRGSSFLILFLFGNEEVKVSVNGQHFLHFRYRLPLSHVDTLGIFGDILVEAVGFLNINPFVEGSREYPAGHPFLLMSPRLEVPCSHALPQGLSPGQVIIVRGLVLQEPKHFTVSLRDQAAHAPVTLRASFADRTLAWISRWGQKKLISAPFLFYPQRFFEVLLLFQEGGLKLALNGQGLGATSMNQQALEQLRELRISGSVQLYCVHS
glycan array binding signal (z-score) [1]: -0.876 | glycan array binding signal (z-score) [2]: 6.26 | glycan array binding signal (z-score) [3]: 3.71 | glycan array binding signal (z-score) [4]: 5.15 | glycan array binding signal (z-score) [5]: -0.674 | glycan array binding signal (z-score) [6]: -0.63 | glycan array binding signal (z-score) [7]: 4.56 | glycan array binding signal (z-score) [8]: 0.193 | glycan array binding signal (z-score) [9]: 2.65 | glycan array binding signal (z-score) [10]: 2.44 | glycan array binding signal (z-score) [11]: -0.147 | glycan array binding signal (z-score) (Gal(a1-2)Gal): -0.863 | glycan array binding signal (z-score) (Gal(a1-6)Glc): -0.527 | glycan array binding signal (z-score) [12]: -0.349 | glycan array binding signal (z-score) [13]: 0.94 | glycan array binding signal (z-score) [14]: -0.471 | glycan array binding signal (z-score) [15]: -0.574 | glycan array binding signal (z-score) [16]: -0.771 | glycan array binding signal (z-score) [17]: 1.75 | glycan array binding signal (z-score) [18]: -0.453 | glycan array binding signal (z-score) [19]: 3.44 | glycan array binding signal (z-score) [20]: 2.32 | glycan array binding signal (z-score) [21]: -0.119 | glycan array binding signal (z-score) [22]: 0.824 | glycan array binding signal (z-score) [23]: 0.417 | glycan array binding signal (z-score) [24]: 0.954 | glycan array binding signal (z-score) (Gal(b1-4)GlcNAc6P): 0.272 | glycan array binding signal (z-score) (Gal3S(b1-4)Glc): 0.451 | glycan array binding signal (z-score) [25]: 3.19 | glycan array binding signal (z-score) [26]: 2.76
